Legend:
Assay in all cases: log2 ratio of Biotin-Ahx-Ub-VS probe labelling (fragment/DMSO); higher = less target engagement (more negative = stronger competition), active = hit call of the paper (q ≤ 0.05, log2 ratio ≤ -1)
Details in all cases: compound concentration: 200 uM; treatment time: 3 h
[1] = target: T1, USP19 (UniProt O94966)
T1 sequence (whole entry): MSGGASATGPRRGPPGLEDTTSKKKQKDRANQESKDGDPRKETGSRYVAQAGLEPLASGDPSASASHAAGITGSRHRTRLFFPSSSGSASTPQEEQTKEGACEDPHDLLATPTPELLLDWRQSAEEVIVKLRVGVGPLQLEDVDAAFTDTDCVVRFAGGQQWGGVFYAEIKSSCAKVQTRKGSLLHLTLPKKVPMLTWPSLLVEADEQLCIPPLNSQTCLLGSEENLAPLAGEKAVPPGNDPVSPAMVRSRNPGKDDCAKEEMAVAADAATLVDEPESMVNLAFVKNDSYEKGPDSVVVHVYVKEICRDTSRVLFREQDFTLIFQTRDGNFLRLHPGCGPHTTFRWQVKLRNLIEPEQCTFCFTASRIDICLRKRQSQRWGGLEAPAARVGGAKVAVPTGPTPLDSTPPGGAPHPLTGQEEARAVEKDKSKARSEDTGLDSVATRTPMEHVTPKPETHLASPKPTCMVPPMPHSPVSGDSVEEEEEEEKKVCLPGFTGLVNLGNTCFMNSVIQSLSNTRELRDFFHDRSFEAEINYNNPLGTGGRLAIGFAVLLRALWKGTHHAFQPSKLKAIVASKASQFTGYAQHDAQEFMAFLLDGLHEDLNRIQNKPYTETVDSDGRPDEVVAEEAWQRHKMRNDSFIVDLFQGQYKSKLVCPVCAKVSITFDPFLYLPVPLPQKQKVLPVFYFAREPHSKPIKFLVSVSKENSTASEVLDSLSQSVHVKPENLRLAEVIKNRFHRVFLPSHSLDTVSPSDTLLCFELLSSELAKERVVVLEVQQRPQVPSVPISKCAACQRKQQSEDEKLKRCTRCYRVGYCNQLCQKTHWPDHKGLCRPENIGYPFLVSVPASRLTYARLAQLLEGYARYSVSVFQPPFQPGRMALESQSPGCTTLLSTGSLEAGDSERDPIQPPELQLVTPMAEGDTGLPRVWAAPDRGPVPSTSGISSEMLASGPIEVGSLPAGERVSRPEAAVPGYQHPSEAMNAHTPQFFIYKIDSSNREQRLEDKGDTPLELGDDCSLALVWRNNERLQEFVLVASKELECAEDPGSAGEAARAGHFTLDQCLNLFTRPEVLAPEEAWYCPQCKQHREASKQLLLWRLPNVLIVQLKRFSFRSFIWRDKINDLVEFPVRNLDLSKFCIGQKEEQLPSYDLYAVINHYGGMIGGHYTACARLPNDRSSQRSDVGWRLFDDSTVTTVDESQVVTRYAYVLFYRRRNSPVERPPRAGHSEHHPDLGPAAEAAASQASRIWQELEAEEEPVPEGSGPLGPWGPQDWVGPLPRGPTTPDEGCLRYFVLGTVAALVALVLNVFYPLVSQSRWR
Method in brief: (§1)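 Labelled DUBs from HEK293T lysate were NeutrAvidin-enriched, digested with LysC and trypsin, and run by diaPASEF LC-MS/MS. Before that, each 495 µg sample in Tris/CHAPS/IGEPAL buffer with protease inhibitors was treated in triplicate with fragment at 200 µM or vehicle for 3 h, then with Biotin-Ahx-Ub-VS at 0.5 µM final for 1 h. Values are average log2 ratios of fragment over vehicle by unpaired t-test, based on global-median-normalised Spectronaut label-free quantities from proteins with ≥2 unique peptides.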

[2] = target: T2, USP22 (UniProt Q9UPT9)
T2 sequence (whole entry): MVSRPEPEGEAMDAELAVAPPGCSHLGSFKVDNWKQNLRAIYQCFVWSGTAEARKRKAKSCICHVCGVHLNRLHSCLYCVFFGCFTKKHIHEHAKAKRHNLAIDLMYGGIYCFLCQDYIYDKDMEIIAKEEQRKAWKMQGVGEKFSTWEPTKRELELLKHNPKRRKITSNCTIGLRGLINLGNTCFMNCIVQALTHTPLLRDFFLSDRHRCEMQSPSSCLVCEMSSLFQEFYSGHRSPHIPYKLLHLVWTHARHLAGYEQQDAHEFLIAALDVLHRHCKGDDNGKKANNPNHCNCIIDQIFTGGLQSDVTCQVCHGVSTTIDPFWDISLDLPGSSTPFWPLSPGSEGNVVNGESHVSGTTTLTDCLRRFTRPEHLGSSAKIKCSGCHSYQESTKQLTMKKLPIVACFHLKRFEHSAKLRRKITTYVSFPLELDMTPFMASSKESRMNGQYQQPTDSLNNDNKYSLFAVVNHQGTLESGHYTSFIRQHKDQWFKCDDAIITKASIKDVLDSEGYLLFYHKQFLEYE
Method in brief: as §1

[3] = target: USP24 (UniProt Q9UPU5)
USP24, sequence (Q9UPU5 whole entry): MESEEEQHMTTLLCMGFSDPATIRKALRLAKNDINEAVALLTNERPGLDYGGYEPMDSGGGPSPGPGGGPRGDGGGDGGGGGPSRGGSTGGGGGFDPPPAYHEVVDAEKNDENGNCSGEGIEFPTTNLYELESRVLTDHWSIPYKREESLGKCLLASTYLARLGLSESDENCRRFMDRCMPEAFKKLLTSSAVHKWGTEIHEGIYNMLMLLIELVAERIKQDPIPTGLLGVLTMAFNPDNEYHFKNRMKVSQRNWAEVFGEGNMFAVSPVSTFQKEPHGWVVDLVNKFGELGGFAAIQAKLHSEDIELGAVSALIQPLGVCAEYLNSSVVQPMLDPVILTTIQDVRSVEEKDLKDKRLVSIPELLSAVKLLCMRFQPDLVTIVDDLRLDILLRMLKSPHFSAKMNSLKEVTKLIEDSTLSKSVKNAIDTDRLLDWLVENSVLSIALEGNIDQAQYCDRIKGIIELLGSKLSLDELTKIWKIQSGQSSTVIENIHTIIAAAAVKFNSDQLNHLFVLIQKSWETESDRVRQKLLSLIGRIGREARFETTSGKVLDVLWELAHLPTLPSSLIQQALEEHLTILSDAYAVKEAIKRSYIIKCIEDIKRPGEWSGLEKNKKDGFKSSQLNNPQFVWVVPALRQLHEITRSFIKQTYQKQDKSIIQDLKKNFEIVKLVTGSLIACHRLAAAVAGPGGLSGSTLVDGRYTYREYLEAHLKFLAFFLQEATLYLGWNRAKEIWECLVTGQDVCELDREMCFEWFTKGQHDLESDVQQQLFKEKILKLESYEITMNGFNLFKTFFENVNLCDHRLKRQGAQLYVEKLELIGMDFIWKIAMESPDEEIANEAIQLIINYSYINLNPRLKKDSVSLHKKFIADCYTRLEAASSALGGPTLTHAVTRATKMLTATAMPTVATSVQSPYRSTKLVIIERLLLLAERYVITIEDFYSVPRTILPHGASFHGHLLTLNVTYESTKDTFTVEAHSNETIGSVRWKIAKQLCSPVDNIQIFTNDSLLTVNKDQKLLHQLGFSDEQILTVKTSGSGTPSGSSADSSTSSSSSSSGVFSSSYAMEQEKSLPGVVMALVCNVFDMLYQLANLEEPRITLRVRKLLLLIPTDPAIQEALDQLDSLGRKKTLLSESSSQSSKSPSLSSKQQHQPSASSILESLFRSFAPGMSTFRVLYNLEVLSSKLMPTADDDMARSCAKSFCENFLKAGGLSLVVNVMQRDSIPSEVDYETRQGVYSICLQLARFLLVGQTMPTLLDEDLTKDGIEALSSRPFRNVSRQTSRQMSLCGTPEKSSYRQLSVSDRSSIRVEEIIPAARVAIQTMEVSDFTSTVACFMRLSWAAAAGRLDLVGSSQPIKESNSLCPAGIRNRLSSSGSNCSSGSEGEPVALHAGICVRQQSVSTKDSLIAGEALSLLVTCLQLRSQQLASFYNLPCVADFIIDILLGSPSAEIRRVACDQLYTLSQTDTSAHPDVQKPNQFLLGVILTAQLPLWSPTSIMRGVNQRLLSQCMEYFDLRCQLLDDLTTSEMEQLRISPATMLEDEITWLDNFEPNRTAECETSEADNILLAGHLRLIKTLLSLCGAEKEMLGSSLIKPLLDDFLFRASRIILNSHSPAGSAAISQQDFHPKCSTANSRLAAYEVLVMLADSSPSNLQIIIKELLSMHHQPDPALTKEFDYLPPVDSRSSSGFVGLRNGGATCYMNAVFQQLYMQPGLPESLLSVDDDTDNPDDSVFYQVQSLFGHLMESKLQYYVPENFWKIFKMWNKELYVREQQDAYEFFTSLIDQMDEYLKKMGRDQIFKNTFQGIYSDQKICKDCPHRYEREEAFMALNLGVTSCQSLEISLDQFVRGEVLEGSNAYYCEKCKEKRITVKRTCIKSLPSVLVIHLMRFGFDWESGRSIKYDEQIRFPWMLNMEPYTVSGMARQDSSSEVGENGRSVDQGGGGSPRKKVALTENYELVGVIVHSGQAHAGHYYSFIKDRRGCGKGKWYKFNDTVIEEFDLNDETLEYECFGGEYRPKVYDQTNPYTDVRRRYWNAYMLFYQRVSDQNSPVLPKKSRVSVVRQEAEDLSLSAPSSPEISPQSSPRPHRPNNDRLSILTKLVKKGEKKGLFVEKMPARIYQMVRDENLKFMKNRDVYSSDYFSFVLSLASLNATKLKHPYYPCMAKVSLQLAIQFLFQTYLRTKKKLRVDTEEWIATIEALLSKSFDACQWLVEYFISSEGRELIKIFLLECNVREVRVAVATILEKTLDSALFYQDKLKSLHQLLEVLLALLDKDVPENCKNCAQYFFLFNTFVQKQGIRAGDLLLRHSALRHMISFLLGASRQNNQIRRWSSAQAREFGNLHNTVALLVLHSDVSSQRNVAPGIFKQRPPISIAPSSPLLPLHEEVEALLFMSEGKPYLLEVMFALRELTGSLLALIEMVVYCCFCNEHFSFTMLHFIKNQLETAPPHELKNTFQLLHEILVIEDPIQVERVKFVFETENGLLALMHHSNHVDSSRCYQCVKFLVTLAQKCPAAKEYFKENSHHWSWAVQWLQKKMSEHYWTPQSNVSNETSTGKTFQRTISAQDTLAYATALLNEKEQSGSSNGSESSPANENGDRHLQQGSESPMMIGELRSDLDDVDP
Method in brief: as §1

[4] = target: T3, USP25 (UniProt Q9UHP3)
T3 sequence (whole entry): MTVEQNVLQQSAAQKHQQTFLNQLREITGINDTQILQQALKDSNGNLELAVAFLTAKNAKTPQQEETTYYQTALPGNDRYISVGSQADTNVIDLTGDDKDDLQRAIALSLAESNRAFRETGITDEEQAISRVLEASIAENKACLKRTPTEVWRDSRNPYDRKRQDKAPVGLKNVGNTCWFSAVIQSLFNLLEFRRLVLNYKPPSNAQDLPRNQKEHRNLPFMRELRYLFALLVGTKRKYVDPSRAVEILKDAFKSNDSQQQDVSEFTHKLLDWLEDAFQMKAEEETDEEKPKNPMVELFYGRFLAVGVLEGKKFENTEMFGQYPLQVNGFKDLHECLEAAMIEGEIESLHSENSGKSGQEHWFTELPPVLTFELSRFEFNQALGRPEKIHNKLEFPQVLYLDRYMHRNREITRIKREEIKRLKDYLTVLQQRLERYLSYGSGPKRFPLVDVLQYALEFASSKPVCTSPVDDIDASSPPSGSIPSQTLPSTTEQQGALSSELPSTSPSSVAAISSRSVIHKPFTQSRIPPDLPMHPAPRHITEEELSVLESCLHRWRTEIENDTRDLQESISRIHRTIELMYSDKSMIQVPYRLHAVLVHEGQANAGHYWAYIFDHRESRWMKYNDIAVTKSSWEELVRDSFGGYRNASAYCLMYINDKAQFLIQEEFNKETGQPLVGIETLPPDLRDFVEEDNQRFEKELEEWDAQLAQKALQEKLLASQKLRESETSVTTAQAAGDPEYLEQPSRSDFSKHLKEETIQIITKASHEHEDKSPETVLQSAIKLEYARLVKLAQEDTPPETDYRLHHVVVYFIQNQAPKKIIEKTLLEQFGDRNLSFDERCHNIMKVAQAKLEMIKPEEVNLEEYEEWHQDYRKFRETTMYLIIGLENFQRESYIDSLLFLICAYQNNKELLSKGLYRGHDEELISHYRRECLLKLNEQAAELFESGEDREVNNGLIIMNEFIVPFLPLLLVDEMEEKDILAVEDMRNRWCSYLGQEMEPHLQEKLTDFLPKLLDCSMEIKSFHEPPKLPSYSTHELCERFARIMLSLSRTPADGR
Method in brief: as §1

[5] = target: T4, USP28 (UniProt Q96RU2)
T4 sequence (whole entry): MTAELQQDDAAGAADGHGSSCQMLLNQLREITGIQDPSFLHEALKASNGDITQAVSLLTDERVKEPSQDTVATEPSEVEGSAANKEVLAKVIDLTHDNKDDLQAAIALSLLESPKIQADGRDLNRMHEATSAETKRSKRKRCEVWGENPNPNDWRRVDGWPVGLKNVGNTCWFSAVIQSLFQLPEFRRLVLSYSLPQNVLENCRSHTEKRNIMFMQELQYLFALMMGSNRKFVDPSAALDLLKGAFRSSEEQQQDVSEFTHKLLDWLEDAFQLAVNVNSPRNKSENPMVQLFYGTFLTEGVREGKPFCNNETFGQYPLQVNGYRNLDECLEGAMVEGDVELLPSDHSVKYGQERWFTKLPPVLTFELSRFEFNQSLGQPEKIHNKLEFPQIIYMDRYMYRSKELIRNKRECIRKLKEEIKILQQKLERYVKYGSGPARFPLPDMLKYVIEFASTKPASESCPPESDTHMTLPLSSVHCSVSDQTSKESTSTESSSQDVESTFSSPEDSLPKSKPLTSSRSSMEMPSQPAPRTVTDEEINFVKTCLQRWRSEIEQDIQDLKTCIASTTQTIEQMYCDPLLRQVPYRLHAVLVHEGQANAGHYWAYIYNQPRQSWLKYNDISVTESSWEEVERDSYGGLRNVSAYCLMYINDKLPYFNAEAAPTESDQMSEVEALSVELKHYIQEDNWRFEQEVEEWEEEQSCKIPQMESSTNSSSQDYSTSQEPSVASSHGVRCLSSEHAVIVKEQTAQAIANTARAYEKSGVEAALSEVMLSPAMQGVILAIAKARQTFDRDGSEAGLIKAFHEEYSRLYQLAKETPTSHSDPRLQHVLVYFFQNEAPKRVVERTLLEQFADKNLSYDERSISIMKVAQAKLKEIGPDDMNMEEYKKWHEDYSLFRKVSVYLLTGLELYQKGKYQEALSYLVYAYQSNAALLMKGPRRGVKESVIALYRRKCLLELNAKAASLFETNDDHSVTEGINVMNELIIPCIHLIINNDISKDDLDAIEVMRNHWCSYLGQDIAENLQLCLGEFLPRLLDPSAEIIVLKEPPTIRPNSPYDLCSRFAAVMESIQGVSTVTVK
Method in brief: as §1

Measured: log2 ratio of Biotin-Ahx-Ub-VS probe labelling

Cc1cccnc1NC(=O)C1CCN(C(=O)CCl)CC1.Cl
inactive: [1] -0.314 | [2] 0.169 | [3] -0.409 | [4] -0.184 | [5] -0.564

Source: the supplement of paper PMC11732987, “Enantioselective OTUD7B fragment discovery through chemoproteomics screening and high-throughput optimisation” (Communications Chemistry, 2025)
